Some compounds were tested as several samples or in several runs, with calls that do not always agree. Activity calls are given as the source filed them. The calls were made as follows: active = hit-call score of the fitted dose curve at least 0.9, where 1 is the maximum; inactive = score below 0.9.

Outcome and AC50 data for five compounds are collected here from PubChem BioAssay (EPA / NIEHS).

Test [1] is described as follows: APR_HepG2_CellCycleArrest_24hr: Apredica 24-hour HepG2 Assay for Cell Cycle Arrest (AID 2282905).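 Also: cell cycle arrest scored as ratio of 2N to 4N nuclear DNA content.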 The following applies: imaging, actives raise or lower the signal. In short, it runs like this:
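Compounds (0.39 to 200 uM, final DMSO 0.5% v/v) are applied to HepG2 cells for 24 hours; cells are then fixed, permeabilized and nuclei labeled with Hoechst 33342. Automated imaging measures DNA content, and activity is fitted in both directions against DMSO.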

Test [2] is described as follows: APR_HepG2_NuclearSize_24hr: Apredica 24-hour HepG2 Assay for Nuclear Size (AID 2282907). The following applies: high-content imaging, actives raise or lower the signal. In short, it runs like this: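 Nuclear size is measured by fluorescence high-content imaging of Hoechst-labelled HepG2 nuclei after 24 hr of treatment (0.39–200 uM, 0.5% DMSO). Cells are fixed in 3.7% formaldehyde before staining, and DMSO serves as the baseline for bidirectional curve fitting.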

The nature of test [3]: APR_HepG2_CellLoss_24hr: Apredica 24-hour HepG2 Assay for Cell Loss (AID 2282908).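 As to AC50: fit in both directions so a hit may be cell loss or gain.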 The conditions noted are these: high-content imaging. In short, it runs like this: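 Nuclear count serves as the viability measure: treated cells are fixed, permeabilized and labelled with Hoechst 33342, and six images per well are analysed to identify valid nuclei. Doses span 0.39–200 uM, and activity in either direction is scored against DMSO.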

Test [4] is described as follows: APR_HepG2_MicrotubuleCSK_24hr: Apredica 24-hour HepG2 Assay for Microtubule CSK Stabilty (AID 2282909). The following applies: HepG2 microtubule cytoskeleton imaging, actives raise or lower the signal. In short, it runs like this: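 Compounds were applied to HepG2 cells for 24 hours across 0.39–200 uM in duplicate, with final DMSO at 0.5% v/v. Fixed, permeabilized cells were labeled for alpha-tubulin and nuclei, and tubulin fluorescence was quantified by imaging, fitted bidirectionally against DMSO.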

Test [5] is described as follows: APR_HepG2_MitoticArrest_24hr: Apredica 24-hour HepG2 Assay for Mitotic Arrest (AID 2282910). The conditions noted are these: high-content imaging, actives raise or lower the signal. In short, it runs like this:
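HepG2, 24 hr dosing, 0.39–200 uM, 0.5% DMSO final. Formaldehyde-fixed, Triton-permeabilised, anti-phospho-histone H3 plus Hoechst. ArrayScan imaging at 20x; bidirectional fit vs DMSO baseline.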

Test [6] is described as follows: APR_HepG2_MitoMembPot_24hr: Apredica 24-hour HepG2 Assay for Mitochondrial Membrane Potential (AID 2282911). The following applies: imaging, actives raise or lower the signal. In short, it runs like this: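 HepG2, 24 hr dosing, 10 concentrations 0.39–200 uM, 0.5% DMSO final. Live-cell MitoTracker Red CMXRos 250 nM 30 min, then 3.7% formaldehyde fix. HCS fluorescence imaging, 20x; bidirectional fit vs DMSO baseline.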

Test [7] is described as follows: APR_HepG2_p53Act_24hr: Apredica 24-hour HepG2 Assay for p53 Activation (AID 2282913).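 Also: p53 protein immunofluorescence averaged per cell in HepG2 with Hoechst nuclei.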 The conditions noted are these: high-content imaging, actives raise or lower the signal. In short, it runs like this:
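Read-out: Cy5 immunofluorescence for p53 in fixed, permeabilized HepG2, imaged by HCS with Hoechst-defined nuclei. Dosing was 24 hr at 0.39–200 uM in 0.5% DMSO. Curves were fitted bidirectionally relative to DMSO.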

Test [8] can be described thus: APR_HepG2_CellCycleArrest_72hr: Apredica 72-hour HepG2 Assay for Cell Cycle Arrest (AID 2282914). The conditions noted are these: high-content imaging, actives raise or lower the signal. In short, it runs like this: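 HepG2, 72 hr exposure, 10-point 0.39–200 uM, duplicate, 0.5% DMSO final. Fix 3.7% formaldehyde 30 min RT, Triton X-100 0.5%, Hoechst 33342 2 ug/mL. ArrayScan 20x, six fields/well; DNA content per nucleus; bidirectional fit vs DMSO.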

Test [9] can be described thus: APR_HepG2_CellLoss_72hr: Apredica 72-hour HepG2 Assay for Cell Loss (AID 2282915). The following applies: high-content imaging. In short, it runs like this: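 HepG2 cells exposed 72 h to compound at 0.39–200 uM (10 concentrations, duplicate) in 0.5% DMSO. Fixed with 3.7% formaldehyde and Hoechst 33342-stained. Imaged at 20x; nuclear count gives cell number, fitted bidirectionally versus DMSO.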

Test [10] can be described thus: APR_HepG2_P-H2AX_72hr: Apredica 72-hour HepG2 Assay for H2AX Phosphorylation (AID 2282916).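 Also: phospho-histone H2A.x immunostain intensity per cell marking DNA damage.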 The following applies: imaging, actives raise or lower the signal. In short, it runs like this:
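Human hepatoma HepG2 cells are dosed across ten concentrations (0.39 to 200 uM, 0.5% v/v DMSO) and incubated 72 hr. Phospho-histone H2A.x is then detected by antibody staining alongside c-Jun and Hoechst, and quantified by automated fluorescence imaging.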

Test [11] can be described thus: APR_HepG2_MitoMembPot_72hr: Apredica 72-hour HepG2 Assay for Mitochondrial Membrane Potential (AID 2282917). The conditions noted are these: imaging, actives raise or lower the signal. In short, it runs like this: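 HepG2 cells dosed 72 hr with compound at 0.39–200 uM in duplicate, 0.5% v/v DMSO final. Mitochondria stained with 250 nM MitoTracker Red CMXRos for 30 min before formaldehyde fixation, imaged by high-content fluorescence; bidirectional fit versus DMSO.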

Test [12] can be described thus: APR_HepG2_MitoticArrest_72hr: Apredica 72-hour HepG2 Assay for Mitotic Arrest (AID 2282918). The following applies: high-content imaging, actives raise or lower the signal. In short, it runs like this:
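HepG2, 72 hr exposure, 0.39–200 uM in duplicate, 0.5% v/v DMSO final. Formaldehyde-fixed, Triton-permeabilized, anti-phospho-histone H3/FITC plus Hoechst. ArrayScan imaging at 20x; curves fit bidirectionally against DMSO baseline.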

Test [13] is described as follows: APR_HepG2_MicrotubuleCSK_72hr: Apredica 72-hour HepG2 Assay for Microtubule CSK Stabilty (AID 2282919). The following applies: HepG2 microtubule cytoskeleton, high-content imaging, actives raise or lower the signal. In short, it runs like this:
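HepG2, 72 hr cmpd exposure, 0.39–200 uM (10 pts, duplicate), 0.5% DMSO. 3.7% formaldehyde fix, 0.5% Triton perm, anti-alpha-tubulin/Cy5 plus Hoechst. HCS fluorescence intensity; bidirectional fit vs DMSO baseline; taxol as positive control.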

Test [14] in a line: APR_HepG2_P-H2AX_24hr: Apredica 24-hour HepG2 Assay for H2AX Phosphorylation (AID 2282920). The following applies: high-content imaging, actives raise or lower the signal. In short, it runs like this:
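HCS fluorescence imaging of phospho-H2A.x immunostain (with Hoechst 33342 nuclear counterstain) in HepG2 after 24 hr compound exposure; 10 concentrations, 0.39–200 uM, duplicate wells, 0.5% v/v DMSO. Gain or loss of signal fitted relative to DMSO baseline.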

Test [15] in a line: APR_HepG2_StressKinase_72hr: Apredica 72-hour HepG2 Assay for Stress Kinase (AID 2282921). The conditions noted are these: HepG2 stress kinase (phospho-c-Jun) imaging, actives raise or lower the signal. In short, it runs like this:
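After a 72 h compound treatment spanning 0.39 to 200 uM, formaldehyde-fixed cells are labelled for phosphorylated c-Jun and nuclei, imaged by automated fluorescence microscopy, and activity is fitted in both directions relative to DMSO controls.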

Test [16] can be described thus: APR_HepG2_StressKinase_24hr: Apredica 24-hour HepG2 Assay for Stress Kinase (AID 2282922). The following applies: HepG2 stress kinase (phospho-c-Jun) imaging, actives raise or lower the signal. In short, it runs like this:
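Read-out: phospho-c-Jun immunofluorescence (Cy3 secondary) quantified by high-content imaging at 20x, nuclei defined by Hoechst 33342. Human HepG2 liver cells dosed 24 hr, 0.39–200 uM, DMSO 0.5% v/v; gain or loss of signal fitted relative to DMSO.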

Test [17] in a line: APR_HepG2_p53Act_72hr: Apredica 72-hour HepG2 Assay for p53 Activation (AID 2282923).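 Also: average cellular p53 protein immunofluorescence intensity in HepG2 cells.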 The following applies: high-content imaging, actives raise or lower the signal. In short, it runs like this: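 Imaging-based endpoint: after 72 hr compound exposure (up to 200 uM, 0.5% DMSO), fixed and permeabilized monolayers were labelled with anti-p53 antibody and imaged; signal change in either direction was fitted relative to DMSO controls.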

Test [18] in a line: APR_HepG2_MitoMass_72hr: Apredica 72-hour HepG2 Assay for Mitochondrial Mass (AID 2282924).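 Also: MitoTracker Red CMXRos stain intensity per cell imaged as mitochondrial mass.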 The conditions noted are these: high-content imaging, actives raise or lower the signal. In short, it runs like this:
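Read-out: MitoTracker Red fluorescence intensity from automated imaging (20x, six fields per well) in human HepG2 liver cells. Dosing ran 72 hr, 0.39–200 uM, 0.5% DMSO; bidirectional curve fitting versus DMSO baseline.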

Test [19] can be described thus: APR_HepG2_NuclearSize_72hr: Apredica 72-hour HepG2 Assay for Nuclear Size (AID 2282925). The conditions noted are these: high-content imaging, actives raise or lower the signal. In short, it runs like this:
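Read-out: nuclear diameter from Hoechst 33342 images (ArrayScan, 20x, six fields/well), via cell-cycle image analysis. HepG2 were dosed 0.39–200 uM for 72 hr in 0.5% DMSO. Bidirectional fit relative to DMSO.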

Take `O=C(O)C(F)(F)C(F)(F)C(F)(F)C(F)(F)C(F)(F)C(F)(F)F`: the compound was called inactive in test [1], in test [2], in test [3], in test [4], in test [5] and in test [6]. Further, the call in test [7], in test [8], in [11], in test [13], in test [14] and in test [16] was inactive. The half-maximal activity concentration (AC50) was 14.5 µM (active) in test [9]; 13.6 µM (active) in test [10]; 8.69 µM (active) in test [12]; 97.8 µM (active) in test [15]; 10.2 µM (active) in test [17]; 13 µM (active) in test [18]. For the same compound, in test [19], the half-maximal activity concentration (AC50) is 6.95 µM (active).
On to `ClC1(Cl)C2(Cl)C3(Cl)C4(Cl)C(Cl)(Cl)C5(Cl)C3(Cl)C1(Cl)C5(Cl)C24Cl` (stereo not drawn), for which the outcome in test [1], in test [2], in [3], in test [4], in test [5] and in test [6] was inactive. Moreover, the call in test [7], in test [8], in test [9], in [10], in test [11] and in [12] was inactive. Also, the compound was classed as inactive in test [13], in test [14], in test [15], in test [16], in [17] and in test [18]. Also, the compound was classed as inactive in test [19].
`ClCC(Cl)CCl`: the result in [1], in test [2], in test [3], in test [4], in test [5] and in test [6] was inactive. Further, the compound was classed as inactive in [7], in test [8], in test [9], in [10], in test [11] and in test [12]. Besides, the outcome in test [13], in test [14], in test [15], in [16], in test [17] and in test [18] was inactive. The call in test [19] was inactive.
On to `O=C(O)C(F)(F)C(F)(F)C(F)(F)C(F)(F)C(F)(F)C(F)(F)C(F)(F)C(F)(F)C(F)(F)C(F)(F)F`, for which the AC50 in test [1] was 68.4 µM (active); in test [3], 83.1 µM (active); in test [4] it was 56.7 µM (active); in [5], 60.9 µM (active); in test [7] it was 66.9 µM (active); in [8], 68.8 µM (active). The AC50 in test [9] is 83.3 µM (active); in test [10], 90.6 µM (active); in test [12], 66.5 µM (active); in [14], 71.5 µM (active); in test [16] it was 73.8 µM (active); in [17], 85.3 µM (active). Moreover, in test [18], the concentration at half-maximal activity (AC50) was 72.9 µM (active). Moreover, the compound was classed as inactive in [2], in test [6], in test [11], in [13], in test [15] and in test [19].
`O=C(O)C(Cl)(Cl)Cl`: the result in test [1], in test [2], in [3], in test [4], in test [5] and in test [6] was inactive. The outcome in test [7], in [8], in test [9], in [10], in test [11] and in test [12] was inactive. The outcome in test [13], in test [14], in [15], in [16], in test [17] and in test [18] was inactive. For the same compound, the outcome in test [19] was inactive. The AC50 in test [3] is 100 µM (active); in test [6] it was 101 µM (active); in test [7] it was 165 µM (active); in [8] it was 171 µM (active); in [9] it was 110 µM (active); in [12], 114 µM (active). Besides, the AC50 was 106 µM (active) in test [14] and 162 µM (active) in test [18].

The AC50 is the midpoint of the concentration-response curve, whichever way the signal moves.
